Results filed as inconclusive are left out. A call without a number means that no potency is given here. The source made the active and inactive calls. Calls come from the whole dose curve; as a rule, active = well fitted cell-killing curve with a large enough effect in the repeat runs; inconclusive = weak or mixed curves, or effect the other way; inactive = no such curve, though single readings can be large or run the other way.

The assay in a line: qHTS assay to identify small molecule agonists of the vitamin D receptor (VDR) signaling pathway - cell viability counter screen (AID 743224). Note: nearly all actives have a fitted effect of over 50% in size. The following applies: VDR-bla HEK293T viability, CellTiter-Glo luminescence, 16 h; series mostly up to 62.6 µM. An outline of the steps:
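Compounds were pin-transferred onto VDR-bla cells plated 4 h earlier; following 16 h incubation at 37C, cell viability was quantified by CellTiter-Glo luminescence after 30 min at room temperature.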
For the molecule `NNc1nnc(NN)c2ccccc12`, the Potency entry is “inactive”.
Take `C=CCCCCCCCCCCCC`: the Potency entry is “inactive”.
The same measure for `O=C(O)c1ccc(Cl)cc1Cl`: “inactive”; for `O=C1CC(c2ccc(Cl)cc2)CC(=O)N1`: “inactive”.
In the case of `Cc1nc2n(c(=O)c1CCN1CCC(c3noc4cc(F)ccc34)CC1)CCC[C@H]2O`, the Potency result was “inactive”.
With `CN(C)C(=O)CNC(=O)Cc1ccccc1`, the Potency entry is “inactive”.
Consider `C=C(C)C(=O)OCC(C)(C)COC(=O)C(=C)C`, for which the Potency result was “inactive”.
The same measure for `O=C(O)c1cc(Cl)cc([N+](=O)[O-])c1Cl`: “inactive”; for `O=S(=O)(O)c1ccc2cc(O)c(S(=O)(=O)O)cc2c1`: “inactive”; for `On1nnc2ccccc21`: “inactive”.
Turning to `CN=C(NC#N)Nc1ccc(C2=NNC(=O)CC2C)cc1` (configuration not stated), the Potency entry was “inactive”.
For the molecule `CC(=O)Nc1cccc(C)c1`, the Potency entry is “inactive”.
For `CCc1ccc(C=O)cc1`, the Potency result was “inactive”.
For the molecule `CC/C=C\CC1=C(C)CCC1=O`, the Potency result is “inactive”.
Consider `OC[C@H](Cc1cccc(O)c1)[C@H](CO)Cc1cccc(O)c1`, for which the Potency result is “inactive”.
The result for `COc1ccc(Br)c(C)c1` reads “inactive”; that for `Cc1ccc(C=O)cc1C`, “inactive”; that for `CCCC/C=C\CCCCCCCCCC=O`, “inactive”.
The result for `COc1cc2c(cc1OC)[C@@H]1CC(=O)[C@@H](CC(C)C)CN1CC2` reads “inactive”.
As to `c1ccc2nccnc2c1`, the Potency entry is “inactive”.
As for `Cc1ccc2ccc(Cl)cc2n1`, the Potency result was “inactive”.
Turning to `CC(=O)OC(C)OC(=O)C(C)c1ccc(-c2ccccc2)c(F)c1` (configuration not stated), the Potency entry was “inactive”.
The result for `CC(C)(C)c1nnc(NS(=O)(=O)c2ccc(N)cc2)s1` reads “inactive”.
In the case of `CCn1ccc(NS(=O)(=O)c2ccc(N)cc2)nc1=O`, the Potency entry was “inactive”.
The same measure for `COc1ccc2c(c1)C(=O)N(CCc1ccc(S(=O)(=O)NC(=O)NC3CCCCC3)cc1)C(=O)C2(C)C`: “inactive”; for `Cc1ccc2c(c1)OCC(=O)CO2`: “inactive”.
Consider `Cc1ccc(S(=O)(=O)O)c(C)c1`, for which the Potency result is “inactive”.
As to `Cc1cc2cc3c(C)cc(=O)oc3c(C)c2o1`, the Potency entry is “inactive”.
Consider `COc1nccnc1NS(=O)(=O)c1ccc(N)cc1`, for which the Potency result was “inactive”.
For the molecule `C=C(C)C1CCC(C)(O)CC1` (configuration not stated), the Potency entry was “inactive”.
Consider `CC(C)N(c1ccccc1)C(C)C`, for which the Potency entry is “inactive”.
The result for `CC(C)c1ccc2cc(C(C)C)ccc2c1` reads “inactive”.
For `C=C(C)C(=O)OCCOP(=O)(O)OCCOC(=O)C(=C)C`, the Potency entry is “inactive”.
For `Cc1cc(Cl)c(C)cc1Cl`, the Potency result is “inactive”.
Consider `O=C(O)Cc1cn(-c2ccccc2)nc1-c1ccc(Cl)cc1`, for which the Potency entry was “inactive”.
Turning to `COC(=O)CCc1ccc(OCC(O)CNC(C)C)cc1` (configuration not stated), the Potency entry was “inactive”.
As for `COc1ccc(-c2cc(=O)c3c(O)cc(O[C@@H]4O[C@H](CO[C@@H]5O[C@@H](C)[C@H](O)[C@@H](O)[C@H]5O)[C@@H](O)[C@H](O)[C@H]4O)cc3o2)cc1O`, the Potency entry is “inactive”.

The record behind these values is PubChem BioAssay (Tox21).
